The results in this text go back to ChEMBL document CHEMBL1157539, “Thousands of chemical starting points for antimalarial lead identification” (Nature, 2010).

Type in all cases: functional
The subject of assay [1] is Plasmodium falciparum. Briefly: GSK_TCMDC: Inhibition of Plasmodium falciparum 3D7 in whole red blood cells, using parasite LDH activity as an index of growth. Test compounds present at 2uM.
Assay [2] relates to Plasmodium falciparum. In words: GSK_TCMDC: Inhibition of Plasmodium falciparum Dd2 in whole red blood cells, using parasite LDH activity as an index of growth. Test compounds present at 2uM.
Another assay concerns HepG2. Briefly: GSK_TCMDC: Percent inhibition of human HepG2 cell line. Test compounds present at 10uM.

Molecules are shown by their SMILES.

The Inhibition is the change of the read-out against control, counted positive when it falls. High values mean strong suppression, low ones little suppression. Turning to `OC(CNCc1ccccc1Oc1ccccc1)c1cc(Br)cs1` (stereo not given), the Inhibition was 94% with Plasmodium falciparum [1], 79% in the assay on Plasmodium falciparum [2] and 0% in the assay on HepG2.
The like results for `c1cc2[nH]c(CCCc3nc4cc(C5=N[C@H]6CCCC[C@H]6N5)ccc4[nH]3)nc2cc1C1=N[C@@H]2CCCC[C@@H]2N1` were, in that order, 85%, 84% and 10%.
The like results for `Cc1nnsc1C(=O)Nc1cccc(-c2cccc(-c3nc4cccc(C)c4[nH]3)c2)c1` were, in that order, 99%, 80% and 22%.
The like results for `CCCC(C)Nc1nc(C)cc(N[C@@H](Cc2ccccc2)C(=O)NCc2cccc(F)c2)n1.O=C(O)C(F)(F)F` (stereo not given in full) were, in that order, 100%, 75% and 9%.
`COc1ccc(-c2ccc(NC(=O)c3cccs3)cc2)cc1CN1CCCN(C)CC1.O=C(O)C(F)(F)F`: the Inhibition with Plasmodium falciparum [1] is 100%; in the assay on Plasmodium falciparum [2], 30%; in the assay with HepG2, 31%.
`CN1CCN(c2ccnc3ccc(NC(=O)Nc4ccc(Cl)cc4)cc23)CC1`: the results for the Inhibition in the assay with Plasmodium falciparum [1], in the assay on Plasmodium falciparum [2] and in the assay with HepG2 were 100%, 99% and 11%, respectively.
Taken in the same sequence, the figures for `Cc1cccc2nc(-c3ccc(-c4cccc(CNCc5ccccc5)c4)cc3)[nH]c12.O=C(O)C(F)(F)F` were 100%, 52% and 3%.
Taken in the same sequence, the figures for `Cl.N=c1n(CCN2CCCCC2)c2ccccc2n1CC(O)c1ccc(Cl)c(Cl)c1` (stereo not given) were 97%, 97% and 50%.
Taken in the same sequence, the figures for `CS(=O)(=O)NCCCNCc1ccc(-c2ccc(-c3nc4cc(C(F)(F)F)ccc4[nH]3)cc2)cc1.O=C(O)C(F)(F)F` were 100%, 83% and 25%.
For the compound `CCCCN1CC[C@@H](CCC(O)c2cc(OCCC)nc3ccc(OC)cc23)[C@@H](CC)C1.O=C(O)C(=O)O` (stereo not given in full), the figures for the Inhibition in the assay on Plasmodium falciparum [1], in the assay with Plasmodium falciparum [2] and in the assay on HepG2 were 100%, 99% and 23%, respectively.
The like results for `CCn1c(-c2nonc2N)nc2c(C#CC(C)(C)O)ncc(OCCNCCc3ccc(OC)cc3)c21.O=C(O)C(F)(F)F` were, in that order, 91%, 44% and 4%.
The like results for `CN1CCN(CCCNCc2cccc(Nc3nccc(Nc4ccc(Oc5ccccc5)cc4)n3)c2)CC1` were, in that order, 100%, 80% and 97%.
As to `O=C(O)C(F)(F)F.Oc1ccc(CCNc2nc(NCc3ccccc3-c3ccccc3)nc(N3CCCNCC3)n2)cc1`, the Inhibition in the assay on Plasmodium falciparum [1] was determined as 95%; in the assay with Plasmodium falciparum [2] it was 20%; in the assay on HepG2 it was 26%.
The like results for `CN(C)Cc1ccc(O)c(-c2ccc(C(C)(C)C)cc2)n1.Cl` were, in that order, 86%, 25% and 0%.
With `CC(C)S(=O)(=O)N1CCN(Cc2ccc3c(c2)nc(NC(=O)c2ccsc2)n3C[C@H](O)c2ccccc2)CC1`, the Inhibition in the assay with Plasmodium falciparum [1] was found to be 91%; in the assay on Plasmodium falciparum [2], 72%; in the assay on HepG2 it was 56%.
The like results for `CC(=O)Nc1cccc(/C=C/C(=O)N2CCC(N3CCCCC3)CC2)c1` were, in that order, 96%, 0% and 1%.
`O=C(NCCc1ccccc1)N(Cc1ccccc1-c1cccc(CNC2CCCC2)c1)C1CCN(Cc2ccccc2)CC1.O=C(O)C(F)(F)F`: the Inhibition in the assay on Plasmodium falciparum [1] is given as 95%; in the assay on Plasmodium falciparum [2], 87%; in the assay on HepG2, 31%.
As to `Cc1cccc(Cn2c(Cc3ccccc3)nnc2Sc2ccc([N+](=O)[O-])c(C#N)c2)c1`, the Inhibition in the assay with Plasmodium falciparum [1] came to 91%; in the assay on Plasmodium falciparum [2] it was 3%; with HepG2, 17%.
Taken in the same sequence, the figures for `Cc1ccc(Cn2ncc(N3CC(C)NC(C)C3)c(Cl)c2=O)cc1NC(=O)Nc1ccc(-c2ccccc2)cc1.O=C(O)C(F)(F)F` (stereo not given) were 100%, 29% and 51%.
In the case of `Clc1ccc2c(NCc3ccc4c(c3)OCO4)ccnc2c1`, the results for the Inhibition with Plasmodium falciparum [1], in the assay with Plasmodium falciparum [2] and in the assay on HepG2 were 100%, 97% and 6%, respectively.
For the compound `COc1cccc(NC(=O)Cn2c(C)c(C#N)c3ccccc32)c1`, the Inhibition with Plasmodium falciparum [1] is recorded as 100%; with Plasmodium falciparum [2], 100%; with HepG2 it was 16%.
As to `CCN(CC)CCN(Cc1ccc(-c2ccc(C(F)(F)F)cc2)cc1)C(=O)Cn1c(CCc2c(F)cc(F)cc2F)nc(=O)c2ccccc21.O=C(O)C(O)C(O)C(=O)O`, the Inhibition with Plasmodium falciparum [1] is given as 89%; in the assay with Plasmodium falciparum [2] it was 26%; in the assay on HepG2, 39%.
For `O=C(/C=C/c1cccc(OC(F)(F)F)c1)NCCCCCN1CCC(c2c[nH]c3ccccc23)CC1`, the Inhibition in the assay with Plasmodium falciparum [1] worked out at 93%; with Plasmodium falciparum [2] it was 13%; in the assay with HepG2, 27%.
For `Cc1cc(N2CCCC2)nc(Nc2ccc(NC(=O)Cc3ccccc3)cc2)n1`, the values for the Inhibition with Plasmodium falciparum [1], with Plasmodium falciparum [2] and with HepG2 were 100%, 72% and 71%, respectively.
On to `O=C(Nc1cccc(-c2cccc(-c3nc4ccccc4[nH]3)c2)c1)Nc1ccc2c(c1)OCO2`, for which the Inhibition with Plasmodium falciparum [1] was found to be 100%; in the assay on Plasmodium falciparum [2], 57%; in the assay on HepG2 it was 25%.
As for `Cc1cc(=NN=Cc2cccc(F)c2)c2cccc(C)c2[nH]1`, the Inhibition in the assay on Plasmodium falciparum [1] worked out at 100%; in the assay on Plasmodium falciparum [2], 53%; in the assay with HepG2 it was 14%.
Taken in the same sequence, the figures for `c1ccc(Oc2ccc(Nc3ccnc4cc(-c5ccc(CNCCN6CCOCC6)o5)ccc34)cc2)nc1` were 100%, 100% and 0%.
The like results for `Cc1cccc(CN2CCN(c3ncc(C(=O)NC4CC4)cc3Cl)CC2)c1.O=C(O)C(F)(F)F` were, in that order, 84%, 73% and 2%.
The like results for `Cc1cccc(CCNC(=O)c2cc(Br)cc(N3CCN(c4ccncc4)CC3)c2)c1.O=C(O)C(F)(F)F` were, in that order, 96%, 53% and 48%.
Consider `O=C(Cn1c(CCc2cccc(F)c2F)cc(=O)c2cccnc21)N(CCN1CCCC1)Cc1ccc(-c2ccc(C(F)(F)F)cc2)cc1.O=C(O)C(O)C(O)C(=O)O`, for which the Inhibition with Plasmodium falciparum [1] came to 99%; in the assay on Plasmodium falciparum [2], 64%; in the assay with HepG2 it was 48%.
In the case of `O=C(O)C(F)(F)F.c1ccc2[nH]c(-c3ccc(-c4ccc(CN5CCN(CCN6CCOCC6)CC5)cc4)s3)nc2c1`, the Inhibition in the assay with Plasmodium falciparum [1] is on record as 100%; in the assay with Plasmodium falciparum [2] it was 100%; in the assay with HepG2, 39%.
Consider `Cl.Ic1cc(CNC2CCCCC2)ccc1OCc1cccc(COc2ccc(CNC3CCCCC3)cc2I)c1`, for which the Inhibition turned out to be 93% in the assay on Plasmodium falciparum [1], 34% in the assay with Plasmodium falciparum [2] and 0% in the assay with HepG2.
On to `CC1CNC(c2cccc(NC(=O)Nc3cccc(C4=NC(C)CN4)c3)c2)=N1.Cl` (stereo not given), for which the Inhibition is given as 94% in the assay with Plasmodium falciparum [1], 98% with Plasmodium falciparum [2] and 7% with HepG2.
For the compound `CC1(C)NC(N)=NC(=N)N1OCOc1cc(Cl)c(Cl)cc1Cl.Cl`, the Inhibition is 96% in the assay on Plasmodium falciparum [1], 98% in the assay with Plasmodium falciparum [2] and 66% with HepG2.
For the compound `COc1ccc2nccc(N3CCC(O)(CCNCc4ccc5c(n4)NC(=O)CS5)CC3)c2n1.Cl`, the Inhibition was 99% in the assay on Plasmodium falciparum [1], 21% with Plasmodium falciparum [2] and 10% in the assay on HepG2.
For `CCCCCOc1ccc(/N=C2\C=C(O)C(=O)c3ccccc32)cc1`, the results for the Inhibition in the assay on Plasmodium falciparum [1], in the assay with Plasmodium falciparum [2] and with HepG2 were 99%, 96% and 10%, respectively.
`COc1ccc2cc(C(=O)NC3CCC(CCN4CCc5cc(C#N)ccc5C4)CC3)[nH]c2c1.Cl` (stereo not given): the figures for the Inhibition in the assay on Plasmodium falciparum [1], with Plasmodium falciparum [2] and in the assay with HepG2 were 88%, 0% and 9%, respectively.
The like results for `CCCCCCn1c(Sc2ccc(C#N)c([N+](=O)[O-])c2)nnc1-c1ccc(OC)cc1` were, in that order, 95%, 51% and 19%.
Taken in the same sequence, the figures for `COc1cccc(CNC[C@@H](O)[C@H](Cc2ccccc2)NC(=O)c2cc(C(C)C)cc(N3CCCC3=O)c2)c1` were 95%, 61% and 1%.
The like results for `CCC[C@@H]([C@@H](CC(C)C)C(=O)N[C@@H](CCCCNC(=O)OCc1ccccc1)C(=O)Nc1ncccn1)N(O)C=O` were, in that order, 100%, 98% and 3%.
As for `COc1cc2nc(N3CCC(CNC(=O)c4ccc(-c5ccc(Cl)cc5)cc4)CC3)nc(N)c2cc1OC`, the figures for the Inhibition in the assay with Plasmodium falciparum [1], in the assay with Plasmodium falciparum [2] and with HepG2 were 100%, 100% and 99%, respectively.
Regarding `O=C(O)C(F)(F)F.c1cnc2ccc(NCc3ccc(-c4ccc(CNC5CCCC5)cc4)cc3)cc2c1`, the Inhibition was found to be 97% in the assay on Plasmodium falciparum [1], 21% with Plasmodium falciparum [2] and 27% with HepG2.
As to `Cc1cc(OCCCN2CCCCC2C)ccc1NC(=O)COc1ccc(Cl)cc1C(=O)c1cc(Cl)cc(C#N)c1` (stereo not given), the Inhibition with Plasmodium falciparum [1] came to 91%; in the assay on Plasmodium falciparum [2] it was 14%; with HepG2, 23%.
Take `COc1cc(C)ccc1S(=O)(=O)N1CCCCC(c2ccc(C(F)(F)F)cc2)=N1`: the Inhibition was 92% with Plasmodium falciparum [1], 89% in the assay with Plasmodium falciparum [2] and 16% in the assay on HepG2.
Consider `CC(C)c1ccc(N2CCN(CCCCNC(=O)c3ccc(NC(=O)c4cc(Cl)cc(Cl)c4)cc3)CC2)cc1`, for which the Inhibition is listed as 100% in the assay on Plasmodium falciparum [1], 86% in the assay with Plasmodium falciparum [2] and 12% in the assay on HepG2.
The like results for `CCOc1ccc2c(=NN=Cc3ccccn3)cc(C)[nH]c2c1` were, in that order, 98%, 1% and 19%.
For `CC1CCC(NCc2c(O)ccc3ccccc23)CC1.Cl` (stereo not given), the values for the Inhibition in the assay on Plasmodium falciparum [1], in the assay on Plasmodium falciparum [2] and with HepG2 were 95%, 77% and 13%, respectively.
The like results for `O=C(Cc1c[nH]cn1)Nc1cccc(-c2ccc(-c3nc4cc(F)ccc4[nH]3)s2)c1` were, in that order, 100%, 94% and 4%.
Taken in the same sequence, the figures for `Cc1nc(N)nc(N)c1OCCCOc1cccc(Cl)c1Cl.Cl` were 93%, 95% and 59%.
As for `COc1cc(CCCOc2c(N)nc(N)nc2N)cc(OC)c1OC`, the Inhibition is given as 88% with Plasmodium falciparum [1], 0% in the assay with Plasmodium falciparum [2] and 8% in the assay on HepG2.
The like results for `O=C(C=Cc1ccc(Cl)c(Cl)c1)NCCCCCN1CCCC(CCCNC(=O)/C=C/c2ccccc2)C1` (stereo not given) were, in that order, 98%, 12% and 92%.
Taken in the same sequence, the figures for `O=C(NCCCCN1CC=C(c2ccc3c(c2OCc2ccccc2)CCCC3)CC1)c1ccc(-c2ccc(C(F)(F)F)cc2)cc1` were 97%, 82% and 19%.
For `CC(=O)c1cccc(NC(=O)C2c3ccccc3C(=O)N(CC(C)C)C2c2cccs2)c1` (stereo not given), the Inhibition with Plasmodium falciparum [1] was 100%; in the assay on Plasmodium falciparum [2], 100%; in the assay on HepG2, 11%.
With `Nc1ncnc2cc(-c3cccc(NC(=O)Nc4ccccc4)c3)sc12`, the values for the Inhibition with Plasmodium falciparum [1], in the assay with Plasmodium falciparum [2] and with HepG2 were 94%, 33% and 4%, respectively.
The like results for `N#Cc1ccc(-n2cc(C(=O)Nc3ccc4c(c3)CCN(C3CCC3)CC4)c(C(F)(F)F)n2)cc1.O=C(O)C(F)(F)F` were, in that order, 100%, 99% and 37%.
Taken in the same sequence, the figures for `CCCCCOc1ccc(C(=NC)N(CCCCC)CCCCC)c2ccccc12.I` were 96%, 80% and 70%.
Taken in the same sequence, the figures for `CCc1c(CCNCCCCCCNCCc2ccc(OC)c(OC)c2CC)ccc(OC)c1OC.Cl` were 100%, 1% and 58%.
Take `COc1cc2nc(C)nc(Nc3ccc(Oc4ccccc4)cc3)c2cc1OC.Cl`: the Inhibition in the assay with Plasmodium falciparum [1] was 100%; with Plasmodium falciparum [2], 72%; in the assay on HepG2 it was 0%.
Taken in the same sequence, the figures for `O=C(/C=C/c1ccc(Cl)c(Cl)c1)NCCCCCCN1CCCN(C(=O)Nc2ccc(Cl)c(Cl)c2)CC1` were 100%, 8% and 25%.
For the compound `CCC1N=C(N)N=C(N)N1OCc1cccc2ccccc12` (stereo not given), the Inhibition in the assay with Plasmodium falciparum [1] worked out at 93%; in the assay on Plasmodium falciparum [2] it was 1%; in the assay on HepG2 it was 66%.
